# Results taken from ChEMBL document CHEMBL2218924, “A broad activity screen in support of a chemogenomic map for kinase signalling research and drug discovery” (Biochem J, 2013).
# How the values were obtained:
# [1] = target: T1, Serine/threonine-protein kinase BRSK2 (Homo sapiens) (UniProt Q8IWQ3); details: at 1 µM
# T1 sequence (whole entry): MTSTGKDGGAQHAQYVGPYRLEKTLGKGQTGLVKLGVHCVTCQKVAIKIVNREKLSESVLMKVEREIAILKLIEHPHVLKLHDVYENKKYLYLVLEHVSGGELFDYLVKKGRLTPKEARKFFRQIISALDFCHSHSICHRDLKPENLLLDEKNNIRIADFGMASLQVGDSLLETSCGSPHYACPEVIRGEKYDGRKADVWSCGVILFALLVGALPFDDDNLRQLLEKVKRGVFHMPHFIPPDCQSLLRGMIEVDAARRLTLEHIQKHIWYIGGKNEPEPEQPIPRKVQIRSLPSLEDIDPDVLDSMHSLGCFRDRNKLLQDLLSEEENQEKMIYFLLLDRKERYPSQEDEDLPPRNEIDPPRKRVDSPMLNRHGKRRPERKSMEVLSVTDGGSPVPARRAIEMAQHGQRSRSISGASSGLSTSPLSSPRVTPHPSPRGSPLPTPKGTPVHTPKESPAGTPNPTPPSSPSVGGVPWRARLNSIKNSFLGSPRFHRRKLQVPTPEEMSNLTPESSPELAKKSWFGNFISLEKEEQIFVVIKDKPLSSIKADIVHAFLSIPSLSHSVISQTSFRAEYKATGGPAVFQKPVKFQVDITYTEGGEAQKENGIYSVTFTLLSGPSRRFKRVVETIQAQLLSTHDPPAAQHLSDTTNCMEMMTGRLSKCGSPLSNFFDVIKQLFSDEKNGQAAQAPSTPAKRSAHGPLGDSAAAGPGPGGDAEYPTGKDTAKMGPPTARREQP
# [2] = target: T2, Cyclin-dependent kinase 1/cyclin B1 (Homo sapiens) (UniProt P06493+P14635); details: at 1 µM
# T2 sequence (P06493 whole entry, looked up): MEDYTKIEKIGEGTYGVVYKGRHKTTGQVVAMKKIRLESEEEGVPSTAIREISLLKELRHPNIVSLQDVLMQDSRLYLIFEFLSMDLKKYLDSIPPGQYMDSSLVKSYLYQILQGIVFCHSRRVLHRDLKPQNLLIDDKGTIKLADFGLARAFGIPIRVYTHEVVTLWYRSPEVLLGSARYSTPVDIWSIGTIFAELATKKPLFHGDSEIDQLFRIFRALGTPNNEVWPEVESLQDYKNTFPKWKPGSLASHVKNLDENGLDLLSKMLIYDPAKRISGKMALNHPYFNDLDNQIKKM
# T2 sequence (P14635 whole entry, looked up): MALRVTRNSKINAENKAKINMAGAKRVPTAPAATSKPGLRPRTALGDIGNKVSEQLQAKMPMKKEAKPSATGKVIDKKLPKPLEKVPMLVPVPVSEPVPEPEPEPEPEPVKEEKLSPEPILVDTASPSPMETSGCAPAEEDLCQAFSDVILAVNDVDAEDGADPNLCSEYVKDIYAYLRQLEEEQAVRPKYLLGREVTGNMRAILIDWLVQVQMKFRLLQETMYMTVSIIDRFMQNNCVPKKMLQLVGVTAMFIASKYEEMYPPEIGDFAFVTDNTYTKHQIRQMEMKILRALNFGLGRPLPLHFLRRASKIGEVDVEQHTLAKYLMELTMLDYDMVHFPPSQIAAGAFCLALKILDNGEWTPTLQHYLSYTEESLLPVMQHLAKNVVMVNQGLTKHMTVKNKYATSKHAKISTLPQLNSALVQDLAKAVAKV
# [3] = target: T2, Cyclin-dependent kinase 1/cyclin B1 (Homo sapiens); details: at 10 µM
# [4] = target: T3, Cyclin-dependent kinase 2/cyclin A (Homo sapiens) (UniProt P24941+P20248+P78396); details: at 1 µM
# [5] = target: T3, Cyclin-dependent kinase 2/cyclin A (Homo sapiens); details: at 10 µM
# [6] = target: T4, Cyclin-dependent kinase 2/cyclin E (Homo sapiens) (UniProt P24864+P24941+O96020); details: at 1 µM
# [7] = target: T4, Cyclin-dependent kinase 2/cyclin E (Homo sapiens); details: at 10 µM
# [8] = target: T5, CDK3/cyclin E (Homo sapiens) (UniProt P24864+O96020+Q00526); details: at 1 µM
# T5 sequence (O96020 whole entry, looked up): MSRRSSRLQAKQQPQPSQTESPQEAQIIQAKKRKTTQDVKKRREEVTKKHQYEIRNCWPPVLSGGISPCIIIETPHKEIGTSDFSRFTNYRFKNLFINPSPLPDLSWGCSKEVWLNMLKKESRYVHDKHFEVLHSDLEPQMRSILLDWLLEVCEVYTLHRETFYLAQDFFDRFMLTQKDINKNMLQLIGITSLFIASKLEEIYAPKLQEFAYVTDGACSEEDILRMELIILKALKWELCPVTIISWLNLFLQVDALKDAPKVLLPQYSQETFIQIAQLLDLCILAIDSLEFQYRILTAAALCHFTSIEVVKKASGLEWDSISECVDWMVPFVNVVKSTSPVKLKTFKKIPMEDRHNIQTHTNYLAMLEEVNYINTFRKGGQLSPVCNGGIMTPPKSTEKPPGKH
# T5 sequence (P24864 whole entry, looked up): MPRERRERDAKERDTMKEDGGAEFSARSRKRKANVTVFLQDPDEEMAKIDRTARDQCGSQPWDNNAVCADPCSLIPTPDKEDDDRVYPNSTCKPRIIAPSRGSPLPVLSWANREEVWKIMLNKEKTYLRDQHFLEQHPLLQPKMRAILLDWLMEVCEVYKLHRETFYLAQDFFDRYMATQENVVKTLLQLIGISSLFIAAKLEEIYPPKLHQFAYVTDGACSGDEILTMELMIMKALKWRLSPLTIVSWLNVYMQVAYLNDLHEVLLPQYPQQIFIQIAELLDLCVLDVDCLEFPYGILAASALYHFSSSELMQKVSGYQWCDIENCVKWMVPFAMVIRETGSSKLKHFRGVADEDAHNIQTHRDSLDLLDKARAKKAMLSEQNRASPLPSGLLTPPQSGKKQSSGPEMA
# T5 sequence (Q00526 whole entry, looked up): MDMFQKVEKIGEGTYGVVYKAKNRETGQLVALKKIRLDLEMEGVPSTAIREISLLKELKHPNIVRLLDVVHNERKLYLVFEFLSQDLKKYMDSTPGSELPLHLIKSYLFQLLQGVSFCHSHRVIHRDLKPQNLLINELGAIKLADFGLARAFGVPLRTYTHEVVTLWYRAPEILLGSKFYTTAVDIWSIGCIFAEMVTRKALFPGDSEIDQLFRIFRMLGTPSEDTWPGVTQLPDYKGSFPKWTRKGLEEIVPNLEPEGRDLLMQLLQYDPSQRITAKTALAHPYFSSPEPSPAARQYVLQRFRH
# [9] = target: T5, CDK3/cyclin E (Homo sapiens); details: at 10 µM
# [10] = target: T6, Cyclin-dependent kinase 5/CDK5 activator 1 (Homo sapiens) (UniProt Q00535+Q15078); details: at 1 µM
# T6 sequence (Q00535 whole entry): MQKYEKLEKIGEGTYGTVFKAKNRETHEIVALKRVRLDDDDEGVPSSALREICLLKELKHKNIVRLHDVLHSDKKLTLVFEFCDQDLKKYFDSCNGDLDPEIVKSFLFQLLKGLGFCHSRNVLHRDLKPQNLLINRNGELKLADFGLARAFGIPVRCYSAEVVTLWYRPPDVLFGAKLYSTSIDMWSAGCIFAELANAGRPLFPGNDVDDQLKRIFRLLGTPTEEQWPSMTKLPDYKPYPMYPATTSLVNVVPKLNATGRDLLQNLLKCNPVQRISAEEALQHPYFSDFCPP
# T6 sequence (Q15078 99-307 partner limits assumed): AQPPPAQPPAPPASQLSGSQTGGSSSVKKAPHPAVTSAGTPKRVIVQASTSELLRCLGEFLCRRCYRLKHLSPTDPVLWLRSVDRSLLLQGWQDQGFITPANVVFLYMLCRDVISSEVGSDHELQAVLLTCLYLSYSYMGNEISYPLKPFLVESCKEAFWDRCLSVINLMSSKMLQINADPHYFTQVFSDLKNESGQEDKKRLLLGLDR
# [11] = target: T6, Cyclin-dependent kinase 5/CDK5 activator 1 (Homo sapiens); details: at 10 µM
# [12] = target: T6, Cyclin-dependent kinase 5/CDK5 activator 1 (Homo sapiens); details: at 1 µM; remark: listed apart in the source
# [13] = target: T6, Cyclin-dependent kinase 5/CDK5 activator 1 (Homo sapiens); details: at 10 µM; remark: listed apart in the source
# [14] = target: T7, CDK6/cyclin D3 (Homo sapiens) (UniProt P30281+Q00534); details: at 1 µM
# [15] = target: T7, CDK6/cyclin D3 (Homo sapiens); details: at 10 µM
# [16] = target: T8, Cyclin-dependent kinase 7/ cyclin H (Homo sapiens) (UniProt P51946+P50613); details: at 1 µM
# [17] = target: T8, Cyclin-dependent kinase 7/ cyclin H (Homo sapiens); details: at 10 µM
# [18] = target: T9, Serine/threonine-protein kinase BRSK1 (Homo sapiens) (UniProt Q8TDC3); details: at 1 µM
# T9 sequence (whole entry): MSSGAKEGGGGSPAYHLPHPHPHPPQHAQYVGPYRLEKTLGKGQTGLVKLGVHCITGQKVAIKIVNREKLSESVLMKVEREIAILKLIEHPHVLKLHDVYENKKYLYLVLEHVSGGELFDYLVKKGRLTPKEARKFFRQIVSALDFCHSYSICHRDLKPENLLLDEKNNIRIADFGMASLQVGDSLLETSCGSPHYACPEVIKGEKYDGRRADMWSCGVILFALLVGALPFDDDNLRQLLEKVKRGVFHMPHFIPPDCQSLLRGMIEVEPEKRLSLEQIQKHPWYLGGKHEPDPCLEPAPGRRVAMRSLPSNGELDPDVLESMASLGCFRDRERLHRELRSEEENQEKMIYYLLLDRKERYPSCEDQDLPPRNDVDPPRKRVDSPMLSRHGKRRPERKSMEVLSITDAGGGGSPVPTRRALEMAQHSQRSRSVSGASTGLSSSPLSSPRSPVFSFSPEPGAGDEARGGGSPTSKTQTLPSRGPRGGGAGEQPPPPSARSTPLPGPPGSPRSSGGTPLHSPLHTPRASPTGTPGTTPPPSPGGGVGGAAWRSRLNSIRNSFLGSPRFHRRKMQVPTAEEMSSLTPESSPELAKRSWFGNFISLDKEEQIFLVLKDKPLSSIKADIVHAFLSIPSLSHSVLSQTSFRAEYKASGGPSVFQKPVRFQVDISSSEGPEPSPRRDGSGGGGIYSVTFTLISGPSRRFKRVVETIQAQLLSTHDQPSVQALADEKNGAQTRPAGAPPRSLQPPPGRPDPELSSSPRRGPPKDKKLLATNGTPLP
# [19] = target: T9, Serine/threonine-protein kinase BRSK1 (Homo sapiens); details: at 10 µM
# [20] = target: T1, Serine/threonine-protein kinase BRSK2 (Homo sapiens); details: at 10 µM
smiles,measurement,setting,value
CCCCc1c(-c2ccc(OC)cc2)[nH]c2nccnc12,residual activity,[1],104%
same,residual activity,[2],31%
same,residual activity,[3],26%
same,residual activity,[4],48%
same,residual activity,[5],25%
same,residual activity,[6],30%
same,residual activity,[7],46%
same,residual activity,[8],40%
same,residual activity,[9],32%
same,residual activity,[10],19%
same,residual activity,[11],33%
same,residual activity,[12],25%
same,residual activity,[13],38%
same,residual activity,[14],87%
same,residual activity,[15],58%
same,residual activity,[16],84%
same,residual activity,[17],44%
CC(C)[C@H](CO)Nc1nc(Nc2cc(N)cc(Cl)c2)c2ncn(C(C)C)c2n1,residual activity,[18],91%
same,residual activity,[19],75%
same,residual activity,[12],20%
same,residual activity,[13],2%
same,residual activity,[16],43%
same,residual activity,[17],6%
CCOc1nc(NC(=O)Cc2cc(OC)ccc2OC)cc(N)c1C#N,residual activity,[8],82%
same,residual activity,[14],100%
O=S(=O)(c1cccc2cnccc12)N1CCCNCC1,residual activity,[19],84%
same,residual activity,[20],80%
COc1ccc(COc2ccc(Cc3cnc(N)nc3N)cc2OC)cc1,residual activity,[1],99%
same,residual activity,[20],115%
same,residual activity,[3],109%
O=c1cc(N2CCOCC2)oc2c(-c3ccccc3)cccc12,residual activity,[4],131%
O=S(=O)(NCCNC/C=C/c1ccc(Br)cc1)c1cccc2cnccc12,residual activity,[18],80%
same,residual activity,[19],53%
same,residual activity,[9],59%
same,residual activity,[13],63%
same,residual activity,[17],41%
O=C(Nc1nc2ccccc2n1CCN1CCOCC1)c1cccc([N+](=O)[O-])c1,residual activity,[18],83%
same,residual activity,[19],78%
same,residual activity,[2],114%
same,residual activity,[3],103%
same,residual activity,[6],106%
same,residual activity,[7],104%
same,residual activity,[14],88%
same,residual activity,[15],88%
same,residual activity,[16],75%
same,residual activity,[17],77%
CC(C)N(CCC(=O)c1ccc2ccccc2c1)Cc1ccccc1,residual activity,[18],87%
same,residual activity,[8],86%
same,residual activity,[9],77%
same,residual activity,[10],87%
same,residual activity,[12],79%
same,residual activity,[13],81%
same,residual activity,[14],87%
same,residual activity,[15],78%
same,residual activity,[16],83%
same,residual activity,[17],82%
COc1cc2ncnc(Nc3cccc(Cl)c3)c2cc1OC,residual activity,[18],14%
same,residual activity,[19],17%
same,residual activity,[4],138%
same,residual activity,[6],109%
same,residual activity,[7],105%
same,residual activity,[8],105%
same,residual activity,[10],113%
same,residual activity,[11],107%
same,residual activity,[15],100%
NC(=O)c1cccc(-c2cc(Nc3ccc(OC(F)(F)F)cc3)ncn2)c1,residual activity,[4],139%
same,residual activity,[5],94%
same,residual activity,[10],93%
same,residual activity,[11],65%
same,residual activity,[17],91%
CN([C@@H](Cc1ccc(OS(=O)(=O)c2cccc3cnccc23)cc1)C(=O)N1CCN(c2ccccc2)CC1)S(=O)(=O)c1cccc2cnccc12,residual activity,[19],74%
same,residual activity,[20],79%
same,residual activity,[5],98%
N#Cc1c(NC(=O)c2cccc3ccccc23)sc2c1CCCC2,residual activity,[20],90%
same,residual activity,[4],96%
same,residual activity,[5],90%
same,residual activity,[6],96%
same,residual activity,[7],94%
same,residual activity,[15],90%
O=C1Cc2c([nH]c3ccc([N+](=O)[O-])cc23)-c2ccccc2N1,residual activity,[1],32%
same,residual activity,[20],20%
same,residual activity,[2],47%
same,residual activity,[3],23%
same,residual activity,[4],14%
same,residual activity,[5],10%
same,residual activity,[7],11%
same,residual activity,[9],6%
same,residual activity,[10],9%
same,residual activity,[11],6%
same,residual activity,[12],6%
same,residual activity,[13],6%
same,residual activity,[14],60%
same,residual activity,[15],26%
CCN1/C(=C/C(C)=O)Sc2ccc(OC)cc21,residual activity,[6],81%
same,residual activity,[7],76%
same,residual activity,[8],82%
same,residual activity,[9],80%
same,residual activity,[13],71%
same,residual activity,[16],82%
same,residual activity,[17],81%
COc1ccc(CNC(=O)Nc2ncc([N+](=O)[O-])s2)cc1,residual activity,[4],78%
same,residual activity,[5],79%
same,residual activity,[8],68%
same,residual activity,[9],26%
same,residual activity,[17],69%
Cn1sc(=O)n(Cc2ccccc2)c1=O,residual activity,[18],86%
same,residual activity,[19],83%
same,residual activity,[4],79%
same,residual activity,[5],79%
same,residual activity,[6],96%
same,residual activity,[7],95%
same,residual activity,[8],83%
same,residual activity,[9],79%
same,residual activity,[10],81%
same,residual activity,[11],81%
same,residual activity,[12],97%
same,residual activity,[13],97%
same,residual activity,[14],89%
same,residual activity,[15],82%
same,residual activity,[16],99%
same,residual activity,[17],86%
N#C/C(=C\c1ccc(O)c(O)c1)C(=O)NCc1ccccc1,residual activity,[5],85%
same,residual activity,[8],100%
same,residual activity,[9],81%
Fc1ccc(-c2nc3n(c2-c2ccncc2)CCS3)cc1,residual activity,[18],99%
same,residual activity,[19],100%
same,residual activity,[2],100%
same,residual activity,[3],95%
same,residual activity,[4],83%
same,residual activity,[5],89%
same,residual activity,[7],94%
same,residual activity,[14],124%
CCOC(=O)c1c(C)[nH]c(/C=C2\C(=O)Nc3ccccc32)c1C,residual activity,[4],140%
same,residual activity,[5],100%
same,residual activity,[6],99%
same,residual activity,[7],95%
same,residual activity,[8],100%
same,residual activity,[9],90%
same,residual activity,[14],93%
same,residual activity,[15],95%
Nc1ncnc2c1c(-c1ccc(Oc3ccccc3)cc1)cn2C1CCCC1,residual activity,[18],17%
same,residual activity,[1],63%
same,residual activity,[20],61%
same,residual activity,[2],104%
same,residual activity,[3],85%
same,residual activity,[4],113%
same,residual activity,[5],72%
same,residual activity,[6],94%
same,residual activity,[7],79%
same,residual activity,[8],90%
same,residual activity,[9],81%
same,residual activity,[10],78%
same,residual activity,[11],58%
same,residual activity,[12],80%
same,residual activity,[13],76%
same,residual activity,[14],85%
same,residual activity,[15],66%
same,residual activity,[16],78%
same,residual activity,[17],95%
O=C(Nc1ccc(Cl)cc1)c1ccccc1NCc1ccncc1,residual activity,[19],126%
same,residual activity,[4],126%
same,residual activity,[14],102%
same,residual activity,[15],102%
same,residual activity,[17],124%
